An excerpt weighted towards active compounds, which were near 7.6% of everything screened.
MCF10A rerep = A quantitative high throughput screen for small molecules that induce DNA re-replication in MCF 10a normal breast cells; MCF 10A DNA re-replication, Hoechst nuclear intensity, 48 h; Potency, µM (titrated, usually from 46.1 µM), most hits filed as activators; hit rate 2.9% among 350,000; AID 624296, 2012; further: nearly all actives have a fitted effect of over 50% in size
KB-V1 MDR tox = qHTS assay for MDR1-selective chemotherapeutics: Primary screen using the drug-selected MDR subline cells KB-V1; AID 1347076, 2019; Potency, µM (doses to about 46.1 µM), most hits filed as cytotoxic; hit rate 3.4% among 400,000; KB-V1 MDR cells viability, CellTiter-Glo, 72 h; further: nearly all actives have a fitted effect of over 60% in size
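Cells of the MDR subline KB-V1 are plated, dosed with compound at multiple concentrations, and incubated 72 h at 37 degrees C; CellTiter-Glo is then added and luminescence read after 10 min.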
KCNH2 3.1 inh = qHTS for Inhibitors of KCHN2 3.1: Mutant qHTS; Potassium voltage-gated channel subfamily H member 2, brain isoform KCNH2 3.1 (human); hit rate 0.95% among 340,000; U2OS KCNH2 3.1, thallium flux FluxOr; hits give low values; AID 720553, 2013; activity change, % (tested at about 1.8 µM);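 active means maximum activity change below -70%; inconclusive means maximum activity change from -70% to -50%; inactive means maximum activity change above -50%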;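 further: thallium influx rate constant from kinetic fluorescence after stimulation buffer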
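Steps: virus added to U2OS suspension (4 h, RT, dark); medium with 10% FBS added, cells plated, 37 C overnight; FluxOr/Red40 loading buffer 45 min RT; stimulation buffer, 2 min kinetic read; rate constant normalized.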
SW480 rerep = A quantitative high throughput screen for small molecules that induce DNA re-replication in SW480 colon adenocarcinoma cells. Potency, µM (titrated, usually from 46.1 µM), most hits filed as activators. SW480 DNA re-replication, Hoechst DNA content imaging, 48 h. hit rate 1.8% among 340,000; further: nearly all actives have a fitted effect of over 55% in size
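Compounds, transferred as 23 nL by pin tool, were incubated with cells for 48 hr; DNA content per nucleus was then quantified by Hoechst staining and fluorescence plate imaging.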
KCNH2 WT inh = qHTS for Inhibitors of KCHN2 3.1: Wildtype qHTS; Voltage-gated inwardly rectifying potassium channel KCNH2 (Homo sapiens), Q12809; U2OS, BacMam KCNH2, thallium flux FluxOr; hits give low values; activity change, % at 1.84 µM; hit rate 0.37% among 340,000;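 active means maximum activity change below -70%; inconclusive means maximum activity change between -70% and -50%; inactive means maximum activity change above -50%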
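U2OS cells were transduced with wild-type KCNH2 virus (2.03 x 10^8 / mL) for 4 h at room temperature, then cultured overnight at 37 C. Thallium flux was read with FluxOr dye. Rate constants were normalized to DMSO controls.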
KB-3-1 cytotox = qHTS assay for MDR1-selective chemotherapeutics: Primary screen using the parental adenocarcinoma cell KB-3-1; hit rate 1.4% among 400,000; Potency, µM (top dose mostly 46.1 µM), hits mostly cytotoxic; AID 1347075, 2019; KB-3-1 viability, CellTiter-Glo ATP luminescence, 72 h; further: nearly all actives have a fitted effect of over 60% in size
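Parental KB-3-1 viability, qHTS format: 72 h compound exposure, 37 °C; CellTiter-Glo; media-only wells and DMSO plates as controls; concentration-effect fits on corrected data.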
Large screens that a line does not name were inactive; ! = not confirmed by another sample. Unless noted, the call rests on the fitted dose curve; in most records, active means well fitted curve in the direction sought with a large enough effect; inconclusive means small, poorly fitted or top-dose-only effect, or another doubt; inactive means no such curve, though single readings can be large; an effect the other way counts as inactive or inconclusive.

CC(=O)Nc1ccc(C(=O)NNS(=O)(=O)c2ccc(C)cc2)cc1	SW480 rerep 4.1µM
COc1ccc(-c2nnc(SCC(=O)NC(=O)NCc3ccccc3)o2)cc1	KCNH2 3.1 inh -117.8
CC#CCOC(=O)c1c(C)nc2sc3c(c2c1N)CC[C@@H](O)C3	KB-3-1 cytotox inconclusive (no result: MCF10A rerep, KCNH2 3.1 inh, SW480 rerep, KCNH2 WT inh)
O=C1C(=O)c2cccnc2-c2ncccc21	KB-V1 MDR tox 18µM, KB-3-1 cytotox 3.7µM (no result: MCF10A rerep, KCNH2 3.1 inh, SW480 rerep, KCNH2 WT inh)
COc1ccc(OC)c(NC(=O)c2cccc(NC(=O)c3ccccc3)c2)c1	none
COCc1c(C(=O)OCC(=O)NCCN2C(=O)CSC2=O)oc2ccccc12	KCNH2 WT inh -120
CCOc1ccc(-c2cc3c(=O)n(Cc4nc(-c5ccc(OC(C)C)cc5)oc4C)ccn3n2)cc1Cl	none (no result: MCF10A rerep, KCNH2 3.1 inh, SW480 rerep, KCNH2 WT inh)
Cc1ccc(S(=O)(=O)Nc2cccc(-c3cn4ccsc4n3)c2)cc1	MCF10A rerep 13µM, KB-V1 MDR tox 23µM, SW480 rerep inconclusive, KB-3-1 cytotox inconclusive
O=C(/C=C/c1cccc(F)c1)NNC(=O)c1ccncc1	KB-V1 MDR tox 8.2µM, KB-3-1 cytotox inconclusive
COC(=O)[C@@]12C[C@@H](CC(=O)NCc3cccc4ccccc34)C(=O)N(Cc3ccccc3)C1=CCC(C)(C)C2	KB-V1 MDR tox 21µM, KB-3-1 cytotox inconclusive (no result: MCF10A rerep, KCNH2 3.1 inh, SW480 rerep, KCNH2 WT inh)
O=C(CN1C2=NCCCN2c2ccccc21)c1ccc([N+](=O)[O-])cc1	KCNH2 3.1 inh -74, SW480 rerep inconclusive, KB-3-1 cytotox inconclusive
Cc1[nH]nc2c1C(c1ccccn1)N(c1ccc(Br)cc1)C2=O (stereo not drawn)	KB-V1 MDR tox 18µM
CCCn1c(C(=O)OC)cc2c1ccn2-c1ccc(F)cc1	MCF10A rerep 23µM
CCOC(=O)c1sc2ccccc2c1OC(=O)c1ccccc1OC	MCF10A rerep inconclusive, SW480 rerep 0.58µM (no result: KCNH2 WT inh)
Cc1cccc(NC(=O)Cn2nnc3sc4c(c3c2=O)CC(C)(C)OC4)c1	none
CCN[C@@H]1CN(CCCOC)S(=O)(=O)c2sc(S(N)(=O)=O)cc21	none (no result: KB-V1 MDR tox, KCNH2 3.1 inh, KCNH2 WT inh, KB-3-1 cytotox)
CCOC(=O)c1sc(N2C(=O)c3oc4ccc(F)cc4c(=O)c3C2c2ccc(C)cc2)nc1C (stereo not drawn)	none (no result: MCF10A rerep, KCNH2 3.1 inh, SW480 rerep, KCNH2 WT inh)
COc1ccc(/C=N\NC(=O)C2C(=O)NCC2c2ccccc2)cc1O (stereo not drawn)	MCF10A rerep inconclusive, SW480 rerep inconclusive
COc1ccc(C(=O)/C=C/c2ccc(OCc3ccccc3)cc2)cc1CSCC(=O)O	MCF10A rerep 23.1µM, SW480 rerep inconclusive
CCOC(=O)Cc1csc(NC(=O)CSc2nnc(-n3nc(C)cc3C)c3ccccc23)n1	KB-V1 MDR tox 21µM
O=S(=O)(c1cccs1)N1CCN(Cc2nc3ccccc3s2)CC1	KB-V1 MDR tox 23µM
Cc1ccc(C(O)(C(=O)NN(C(=O)c2ccccc2)c2ccccc2)c2ccc(C)cc2)cc1	SW480 rerep inconclusive
COc1cc2c(cc1NC(=O)c1cc(-c3ccncc3)nc3ccc(C)cc13)oc1ccccc12	MCF10A rerep inconclusive
COc1cc(NC(=O)c2cccc(C)c2)ccc1NC(=O)c1cc2ccccc2o1	MCF10A rerep 2.6µM
Nc1c(C(=O)OCC2CCCO2)c2nc3ccccc3nc2n1-c1ccc2c(c1)OCCO2 (stereo not drawn)	MCF10A rerep inconclusive
O=C(c1ccccc1)N1CCN(Cc2ccccc2)CC1	MCF10A rerep 13µM
Cc1nnsc1C(=O)Nc1ccc(Cl)cc1	KB-V1 MDR tox inconclusive
Cc1cc(N)n(-c2ccc(Cl)cc2)n1	none
O=[N+]([O-])c1ccc2[nH]c3c(c2c1)CCCC3	KB-V1 MDR tox inconclusive
Cc1ccc(CNC(=O)Cn2nnc(C(=O)Nc3cccc(C)c3C)c2N)cc1	none
Cc1cccc(N2CCN(C(=O)c3cn(C)c4ccc(S(=O)(=O)N(C)C)cc4c3=O)CC2C)c1 (stereo not drawn)	none (no result: MCF10A rerep, KCNH2 3.1 inh, SW480 rerep, KCNH2 WT inh)
O=C(Cc1c(Sc2ccccc2)c2ccccc2n1Cc1ccccc1)NCCO	MCF10A rerep 20.6µM
CN(C)c1ccc(/C=N/OC(=O)Nc2ccccc2Cl)cc1	KB-V1 MDR tox inconclusive, KB-3-1 cytotox 23µM
O=C1N(Cc2ccc(F)cc2Cl)c2ccccc2C12OCCCO2	KB-V1 MDR tox 18µM, KB-3-1 cytotox inconclusive
Cc1cccc(NC(=O)c2cc(-c3ccccn3)nc3ccccc23)c1C	MCF10A rerep inconclusive, KB-V1 MDR tox 10µM, KB-3-1 cytotox inconclusive
Cc1cccc2cc(C#N)c(NCCNS(=O)(=O)c3ccc4c(c3)OCCO4)nc12	MCF10A rerep inconclusive, KB-V1 MDR tox 23µM, SW480 rerep 16µM
N#Cc1nc(-c2ccc(Cl)cc2)oc1NCc1ccco1	MCF10A rerep 15µM
CN(Cc1ccccc1)C(=O)CSc1nc2ccccc2n1Cc1ccccc1F	none (no result: MCF10A rerep, KCNH2 3.1 inh, SW480 rerep, KCNH2 WT inh)
O=C(c1ccccc1)N1CCCC(C(=O)N2CCc3ccccc3C2)C1 (stereo not drawn)	none
O=C(NCc1ccccn1)c1cn(-c2ccccc2)nc1-c1ccc(Cl)cc1	MCF10A rerep inconclusive, KB-V1 MDR tox 3.7µM
c1ccc(OCCCCn2cnc3ccccc32)cc1	none
CCOC(=O)C1(Cc2ccccc2C(F)(F)F)CCN(C2CCN(C(C)C)CC2)CC1	MCF10A rerep 18µM, KB-V1 MDR tox inconclusive (no result: KCNH2 WT inh)
O=C(COC(=O)CNC(=O)c1ccco1)Nc1ncc(Cl)cc1Cl	none
COc1cc2c(cc1NC(=O)CN(C)Cc1ccc(OC)c(OC)c1)oc1ccccc12	MCF10A rerep 9.2µM, KB-V1 MDR tox inconclusive, SW480 rerep 18.4µM, KB-3-1 cytotox inconclusive
COc1ccc(C2=C(C)C(=O)N(Cc3ccc(C(=O)Nc4ccc(F)cc4C)cc3)S2(=O)=O)cc1	KB-3-1 cytotox 4.61µM (no result: MCF10A rerep, KCNH2 3.1 inh, SW480 rerep, KCNH2 WT inh)
COc1ccc(OC)c(NC(=O)CC2SC(=Nc3ccccc3)N(CCc3ccccn3)C2=O)c1 (stereo not drawn)	none
Cc1c(C(=O)N2CC(C)OC(C)C2)[nH]c2ccc(Br)cc12 (stereo not drawn)	none

Assay outcomes from PubChem.
